Data: PubChem BioAssay (NCI)
About 83,000 compounds went through this panel and 20% of them were active in at least one assay; those are over-represented in the sample as a whole.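 Interpretation: 100, growth as untreated; towards 0, rising growth inhibition; 0, no net growth; 0 to -100, cell death. Compounds scoring below 10 were considered active.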 Activity calls are given as the source filed them.

Legend:
Experiment in all cases: NCI-60 one-dose screen, 48 h (100 = growth as untreated, 0 = no growth, -100 = all killed)
Conditions in all cases: 10 µM unless noted
T-47D breast = test system: T-47D breast
BT-549 breast = test system: BT-549 breast
MDA-MB-435 melanoma = test system: MDA-MB-435 melanoma
SW-620 colon = test system: SW-620 colon
MCF7 breast = test system: MCF7 breast
HCT-116 colon = test system: HCT-116 colon
HCC-2998 colon = test system: HCC-2998 colon
KM12 colon = test system: KM12 colon

Measured: growth

CCCC/C(CC)=N\NS(=O)(=O)c1ccc([N+](=O)[O-])cc1
inactive: T-47D breast 95.3% | BT-549 breast 114% | MDA-MB-435 melanoma 107% | SW-620 colon 106% | MCF7 breast 102% | HCT-116 colon 99.6% | HCC-2998 colon 107% | KM12 colon 98.6%

O=C1/C(=C\c2ccc3nccnc3c2)SC(=S)N1CCc1ccc(O)cc1
inactive: T-47D breast 50.4% | BT-549 breast 96.5% | MDA-MB-435 melanoma 93.2% | SW-620 colon 98.2% | MCF7 breast 41.9% | HCT-116 colon 94.8% | HCC-2998 colon 117% | KM12 colon 52.1%

COC(=O)c1nc(-c2ccccc2)oc1S(=O)(=O)Cc1ccccc1
inactive: T-47D breast 59.9% | BT-549 breast 80.1% | MDA-MB-435 melanoma 100% | SW-620 colon 32.9% | MCF7 breast 78.5% | HCT-116 colon 68.9% | HCC-2998 colon 111% | KM12 colon 96.4%

CCOC(=O)c1cc(C)n(-c2ccc(C(=O)O)cc2)c1C
inactive: T-47D breast 102% | BT-549 breast 76.1% | MDA-MB-435 melanoma 107% | SW-620 colon 64.4% | MCF7 breast 67.1% | HCT-116 colon 67.5% | HCC-2998 colon 133% | KM12 colon 95.3%

O=S(=O)(NCCNc1nccc(-c2c(-c3ccc(F)c(O)c3)nc3occn23)n1)c1ccc(Cl)cc1
inactive: T-47D breast 92.3% | BT-549 breast 107% | MDA-MB-435 melanoma 38.6% | SW-620 colon 112% | MCF7 breast 71.6% | HCT-116 colon 60.9% | HCC-2998 colon 102% | KM12 colon 84%

O=c1scc(-c2ccc(C(F)(F)F)cc2)s1
inactive: T-47D breast 95.6% | BT-549 breast 88.3% | MDA-MB-435 melanoma 87.5% | SW-620 colon 96.8% | MCF7 breast 64.9% | HCT-116 colon 100% | HCC-2998 colon 76.7% | KM12 colon 109%

C=C1C(=O)O[C@H]2[C@H]1CC/C(COC(=O)/C=C\C(=O)NCc1ccc(Cn3c(=O)sn(CCI)c3=O)cc1)=C\CC[C@@]1(C)O[C@@H]21
active: SW-620 colon 8.21%
inactive: T-47D breast 57.6% | BT-549 breast 71.9% | MDA-MB-435 melanoma 44.9% | MCF7 breast 24.8% | HCT-116 colon 19% | HCC-2998 colon 83.9% | KM12 colon 97.4%

C=CC[Se]C(=O)Cc1c(C)n(C(=O)c2ccc(Cl)cc2)c2ccc(OC)cc12
active: T-47D breast -24.3% | BT-549 breast 0.594% | MDA-MB-435 melanoma 8.15% | SW-620 colon 5.69% | MCF7 breast -4.29% | HCT-116 colon 5.41% | HCC-2998 colon 4.27% | KM12 colon -27.9%

Fc1cnccc1C1CC(c2ccc(N3CCNCC3)cc2)=NN1 (configuration not stated)
inactive: T-47D breast 82.2% | BT-549 breast 85.3% | MDA-MB-435 melanoma 105% | SW-620 colon 93.5% | MCF7 breast 73% | HCT-116 colon 73.8% | HCC-2998 colon 102% | KM12 colon 96.2%

CCOc1nc(-c2ccccc2)cc2c(O)c(C(=O)N/N=C/c3ccccc3)[nH]c(=O)c12
inactive: T-47D breast 110% | BT-549 breast 167% | MDA-MB-435 melanoma 123% | SW-620 colon 100% | MCF7 breast 101% | HCT-116 colon 111% | KM12 colon 109%
active: HCC-2998 colon 8.59%

Cc1ccc2c(Cn3cc(CSc4nc5ccccc5o4)nn3)cc(=O)oc2c1
inactive: T-47D breast 100% | BT-549 breast 104% | MDA-MB-435 melanoma 102% | SW-620 colon 106% | MCF7 breast 100% | HCT-116 colon 104% | HCC-2998 colon 115% | KM12 colon 113%

Cc1ccc(C[P+](c2ccccc2)(c2ccccc2)c2ccccc2)cc1
inactive: SW-620 colon 10.9% | MCF7 breast 10.9%
active: T-47D breast 1.57% | BT-549 breast 0.272% | MDA-MB-435 melanoma 4.92% | HCT-116 colon 2.21% | HCC-2998 colon -26.4% | KM12 colon -12.9%

COc1cc2c(cc1OCCCN1CCN(CCCOc3cc4c(cc3OC)C(=O)N3CCC[C@H]3C=N4)CC1)C=CC(C)(C)O2
active: T-47D breast -55.2% | BT-549 breast -100% | MDA-MB-435 melanoma -72.9% | SW-620 colon -100% | MCF7 breast -100% | HCT-116 colon -96% | HCC-2998 colon -82.1% | KM12 colon -82%

Nc1[nH]n2cc(-c3ccccc3)nc2c1N=Nc1ccc(S(N)(=O)=O)cc1
inactive: T-47D breast 42.8% | BT-549 breast 59.5% | MDA-MB-435 melanoma 28.9% | SW-620 colon 26.1% | MCF7 breast 45.5% | HCT-116 colon 22.6% | HCC-2998 colon 45.5% | KM12 colon 33.3%

COc1ccc(-c2cc(-c3cccnc3)nc3sc4c(=O)[nH]c(-c5ccc(Cl)cc5)nc4c23)cc1OC
inactive: T-47D breast 66.8% | BT-549 breast 91.1% | MDA-MB-435 melanoma 99.8% | SW-620 colon 92.2% | MCF7 breast 73.5% | HCT-116 colon 80.7% | HCC-2998 colon 105% | KM12 colon 99%

O=C(NCCNc1nccc(Nc2ccc(S(=O)(=O)Nc3ccccn3)cc2)n1)c1cccc([N+](=O)[O-])c1
inactive: T-47D breast 89% | BT-549 breast 96.9% | MDA-MB-435 melanoma 103% | SW-620 colon 102% | MCF7 breast 88.5% | HCT-116 colon 90.4% | HCC-2998 colon 109% | KM12 colon 99%

c1cc2c(ccc3[nH]c(-c4ccc5[nH]ncc5c4)c4c(c32)CCCC4)n1
inactive: T-47D breast 38.9% | BT-549 breast 53.2% | MDA-MB-435 melanoma 68.9% | SW-620 colon 60.8% | MCF7 breast 23.3% | HCT-116 colon 38% | HCC-2998 colon 93.6% | KM12 colon 67.9%

CCN1CCN(C(=O)[C@]23CCC(C)(C)C[C@@H]2C2=CC[C@@H]4[C@@]5(C)CCC(=O)C(C)(C)[C@@H]5CC[C@@]4(C)[C@]2(C)CC3)CC1
inactive: T-47D breast 56.4% | BT-549 breast 58.6% | MDA-MB-435 melanoma 33.9% | SW-620 colon 31.8% | MCF7 breast 39.9% | HCT-116 colon 19.1% | HCC-2998 colon 62.8% | KM12 colon 41.2%

CC/C(=C(/c1ccc(Cl)cc1)c1ccc(OCCN(C)C)cc1)c1ccc(Cl)cc1
inactive: T-47D breast 58.4% | BT-549 breast 82.7% | MDA-MB-435 melanoma 73.1% | SW-620 colon 55.8% | MCF7 breast 20.5% | HCT-116 colon 56.7% | HCC-2998 colon 46.9% | KM12 colon 56.6%

CCc1ccccc1-n1c(-c2ccc(OC)cc2)cc(-c2ccc(OC)cc2)c(C#N)c1=O
inactive: T-47D breast 90.6% | BT-549 breast 101% | MDA-MB-435 melanoma 104% | SW-620 colon 93.9% | MCF7 breast 93% | HCT-116 colon 51.1% | HCC-2998 colon 97.1% | KM12 colon 92.5%

C#CCOC(=O)/C=C/c1cn(-c2ccccc2)nc1-c1ccc(OC)cc1
inactive: T-47D breast 88.3% | BT-549 breast 108% | MDA-MB-435 melanoma 107% | SW-620 colon 112% | MCF7 breast 79.1% | HCT-116 colon 74.8% | HCC-2998 colon 105% | KM12 colon 96.9%

CN(C)CCNC(=O)c1ccc(-c2nc3ccc4[nH]ncc4c3c3c2C2CCC3C2)cc1 (configuration not stated)
active: BT-549 breast 2.26% | MCF7 breast 9.64% | HCT-116 colon 9.52% | KM12 colon 2.75%
inactive: T-47D breast 43.6% | MDA-MB-435 melanoma 42% | SW-620 colon 17.8% | HCC-2998 colon 38.5%

COC(=O)[C@]12CCC(C)(C)C[C@H]1[C@H]1/C(=N/OCCc3nn[nH]n3)C[C@@H]3[C@@]4(C)CC[C@H](OC(C)=O)C(C)(C)[C@@H]4CC[C@@]3(C)[C@]1(C)CC2
inactive: T-47D breast 26% | BT-549 breast 34.9% | MDA-MB-435 melanoma 31.4% | SW-620 colon 41.9% | MCF7 breast 20.9% | HCT-116 colon 24.7% | HCC-2998 colon 54.7% | KM12 colon 36.5%

CCCCC1=C(P(=O)(O)O)N[C@H](C(=O)O)CS1
inactive: T-47D breast 96.7% | BT-549 breast 102% | MDA-MB-435 melanoma 101% | SW-620 colon 96.9% | MCF7 breast 89.3% | HCT-116 colon 96.5% | HCC-2998 colon 89.2% | KM12 colon 110%

N#CC1=C(N)Oc2c(ccc3ccccc23)C1c1ccccc1 (configuration not stated)
inactive: T-47D breast 63.5% | SW-620 colon 28.2% | MCF7 breast 11.1% | KM12 colon 14.7%
active: BT-549 breast -16.5% | MDA-MB-435 melanoma -38.9% | HCT-116 colon 3.37% | HCC-2998 colon -4.65%

C=CCn1c(C)nc2ccc(Nc3nc(Nc4ccc5nc(C)n(CC=C)c5c4)c4ccccc4n3)cc21
inactive: BT-549 breast 72.1%
active: T-47D breast -91% | MDA-MB-435 melanoma -78% | SW-620 colon -80.5% | MCF7 breast -87.9% | HCT-116 colon -97.8% | HCC-2998 colon -52.7% | KM12 colon -84.8%

CN(c1cc2ncc(=O)[nH]c2cc1NC(N)=NCc1ccc(Cl)cc1)C1CCCCC1
active: SW-620 colon 6.15% | MCF7 breast -44.2% | HCC-2998 colon -10.5%
inactive: T-47D breast 47.6% | BT-549 breast 82% | MDA-MB-435 melanoma 40.2% | HCT-116 colon 24.9% | KM12 colon 28.7%

COc1cc2c(c(OC)c1OC)CCC(c1cccc(C(=O)Nc3cccc(Cl)c3)c1)O2 (configuration not stated)
inactive: T-47D breast 36.7% | BT-549 breast 67.5% | MDA-MB-435 melanoma 82.1% | SW-620 colon 99.2% | MCF7 breast 73% | HCT-116 colon 74.2% | HCC-2998 colon 91% | KM12 colon 96.3%

COc1ccc(C(O)c2cc3c(N)c(C(=O)Nc4cccc(Br)c4)sc3nc2C)cc1 (configuration not stated)
inactive: T-47D breast 53.2% | SW-620 colon 23.7%
active: BT-549 breast 3.53% | MDA-MB-435 melanoma -33.4% | MCF7 breast 9.88% | HCT-116 colon 6.39% | HCC-2998 colon -33.9% | KM12 colon 0.956%
